From PubChem BioAssay
The source made the active and inactive calls.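 The calls were made as follows, unless noted: active = fluorescence slope after compound addition differing from the mean of all screened samples at 99.7% confidence, in either direction; inactive = the rest.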

Key:
[1] = inhibitors of TNFa-induced NFkB p65 translocation, primary screen, imaging, HUVEC, MLSMR starter and 10KST1 sets (AID 438;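 active = inhibition above 20% together with a positive visual image hit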;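 also: compound added about 3h40 before a 20 min TNFalpha stimulation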;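 as to inhibition: signal is the nuclear over cytoplasmic p65 intensity ratio per well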); settings: HUVEC TNFa-induced p65 nuclear translocation; cell count: measured here: nuclei count (cytotoxicity indicator), at 2.08 µM; inhibition: at 2 µM, stronger effect = higher value, 0% TNFa-plus-vehicle, 100% no-TNFa wells
[2] = inhibitors of mutant huntingtin aggregation, primary screen, imaging, exon1htt(103Q)mCFP cells, high-content imaging (AID 483;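 active = visual image review flags a hit and inhibition of aggregation exceeds 20%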;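 also: compound exposure lasted 3 days before fixation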;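 as to nuclei count: percent of the per-plate median nuclei count of sample wells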); settings: exon1htt(103Q)mCFP cell line, aggregate imaging, at 2 µM; inhibition of aggregation: stronger effect = higher value; nuclei count: measured here: cell count, toxicity
[3] = inhibitors of E-selectin induction by TNFa, primary screen, imaging, HUVEC, immunofluorescence, MLSMR starter and 10KST1 sets (AID 487;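 active = visually confirmed hit in the image check and inhibition above 20%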;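 as to inhibition: signal is fraction of cell area covered by stained E-selectin grains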;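 as to nuclei count: 100% = median nuclei count of all wells on the same plate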); settings: HUVEC TNFalpha-induced E-selectin immunofluorescence imaging, at 2 µM; inhibition: stronger effect = higher value; nuclei count: measured here: cell number, toxicity
[4] = target: Voltage-gated potassium channel subunit beta-2 (Rattus norvegicus) (UniProt P62483); assay: KvBeta enzyme negative modulators, primary screen, biochemical, NADPH fluorescence (AID 622;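 active = fluorescence slope higher than the sample average by over 3 SD, cut at about -0.22 in these data, passing the limit was not always enough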;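 also: slope of raw intensity against log time taken from 70 to 1610 s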); settings: recombinant KvBeta, 4-cyanobenzaldehyde reduction, at 10 µM, stronger effect = higher value
[5] = target: Voltage-gated potassium channel subunit beta-2 (Rattus norvegicus) (UniProt P62483); assay: KvBeta positive modulators, primary screen, biochemical, NADPH fluorescence (AID 623;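 active = NADPH fluorescence slope more negative than the mean of all samples by about 3 SD, 99.7% confidence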;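 also: fluorescence intensity change per second fitted from 20 to 320 s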); settings: Recombinant KvBeta, NADPH fluorescence decrease slope, 10 min; at 10 µM; stronger effect = lower value
[6] = target: Alpha-2C adrenergic receptor (Homo sapiens) (UniProt P18825); assay: modulators of alpha2C/GIRK thallium flux, primary screen, cell-based, HEK293 alpha2C/GIRK1/2 (AID 624); settings: thallium flux BTC fluorescence, at 10 µM, actives lie on both sides;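 also: slope of fluorescence ratio to pre-addition baseline per second over 15 to 24 s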
[7] = inhibitors of Sendai virus-induced IRF3 signaling, primary screen, TLR/RLR signaling modifier project, cell-based, Sendai virus stimulus, luciferase, 10K MLSCN set (AID 602276;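 active = inhibition at or above 50% at 10 µM; inactive = inhibition below 50%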;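 also: firefly luciferase from ISG56 promoter only with Renilla not read in this screen; 0% = Sendai virus plus DMSO and 100% = medium plus DMSO without virus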); settings: HEK293 RL24 IRF3 luciferase reporter, at 10 µM, stronger effect = higher value
[8] = inhibitors of poly I:C-induced TLR3 signaling, primary screen, cell-based, poly I:C stimulus, luciferase, 10K MLSCN set (AID 602277;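 active = inhibition of the reporter signal at or above 50%; inactive = inhibition below 50%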); settings: HEK293-TLR3 RL24 IRF3 luciferase reporter, at 10 µM, stronger effect = higher value

Chain of Alpha-2C adrenergic receptor (Homo sapiens) (P18825 whole entry, looked up): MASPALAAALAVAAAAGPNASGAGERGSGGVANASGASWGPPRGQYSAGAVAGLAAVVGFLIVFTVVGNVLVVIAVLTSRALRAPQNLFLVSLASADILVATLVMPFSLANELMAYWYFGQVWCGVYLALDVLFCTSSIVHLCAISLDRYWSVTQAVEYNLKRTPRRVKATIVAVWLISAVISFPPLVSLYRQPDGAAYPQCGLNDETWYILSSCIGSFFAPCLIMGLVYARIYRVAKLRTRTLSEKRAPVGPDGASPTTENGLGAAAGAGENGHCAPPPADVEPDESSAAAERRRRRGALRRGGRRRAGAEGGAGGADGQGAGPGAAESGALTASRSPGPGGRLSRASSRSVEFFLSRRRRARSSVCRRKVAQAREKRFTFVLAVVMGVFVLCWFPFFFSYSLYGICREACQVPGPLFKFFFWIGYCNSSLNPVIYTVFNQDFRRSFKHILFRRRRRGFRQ
Chain of Voltage-gated potassium channel subunit beta-2 (Rattus norvegicus) (P62483 whole entry, looked up): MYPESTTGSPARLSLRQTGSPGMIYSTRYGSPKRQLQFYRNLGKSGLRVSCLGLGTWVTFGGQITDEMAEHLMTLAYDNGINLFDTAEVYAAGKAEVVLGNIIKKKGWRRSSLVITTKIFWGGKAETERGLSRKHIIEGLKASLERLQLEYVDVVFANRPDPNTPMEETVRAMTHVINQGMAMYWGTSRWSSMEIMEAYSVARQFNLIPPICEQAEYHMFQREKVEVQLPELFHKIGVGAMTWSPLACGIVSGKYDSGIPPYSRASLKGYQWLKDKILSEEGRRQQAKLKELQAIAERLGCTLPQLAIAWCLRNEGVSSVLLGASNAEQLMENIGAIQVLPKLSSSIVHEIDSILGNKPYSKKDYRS

With CCOc1ccc(N(CC(=O)NCc2cccc(OC)c2)S(=O)(=O)c2c(C)noc2C)cc1 the cell count [1] was 362, the inhibition [1] was -3.2% (inactive) and the inhibition of aggregation [2] was 18.9% (inactive). For the same molecule, the nuclei count [2] was 95%, the inhibition [3] was -114% (inactive) and the nuclei count [3] was 104%. The fluorescence slope [4] was -0.415 (inactive), the NADPH fluorescence slope [5] was 1.6e-05 (inactive) and the slope [6] was 0.00505 (inactive). The inhibition [7] was -5.75% (inactive) and the inhibition [8] was -5.65% (inactive).

With Cc1ccc(Cl)cc1N1CCN(C(=O)CN2C(=O)c3cccc4cccc2c34)CC1 the cell count [1] was 771, the inhibition [1] was -7.2% (inactive) and the inhibition of aggregation [2] was -2.2% (inactive). For the same molecule, the nuclei count [2] was 89.4%, the inhibition [3] was -11.6% (inactive) and the nuclei count [3] was 101%. For the same molecule, the fluorescence slope [4] was -0.341 (inactive), the NADPH fluorescence slope [5] was 4.7e-06 (inactive) and the slope [6] was 0.0104 (active). The inhibition [7] was 9.95% (inactive) and the inhibition [8] was 8.22% (inactive).

In the case of COC(=O)CSc1ncccc1-c1nc2ccccc2[nH]1, the cell count [1] is reported as 473, the inhibition [1] is reported as -4.5% (inactive) and the inhibition of aggregation [2] is reported as -2% (inactive). For the same molecule, the nuclei count [2] was 111%, the inhibition [3] was -48.5% (inactive) and the nuclei count [3] was 99.2%. For the same molecule, the fluorescence slope [4] was -0.512 (inactive), the NADPH fluorescence slope [5] was 3.1e-05 (inactive) and the slope [6] was 0.00493 (inactive). For the same molecule, the inhibition [7] was -16.6% (inactive) and the inhibition [8] was -32.8% (inactive).

For CC(C)OC(=O)c1ccc(OC(=O)c2cccnc2)cc1, the cell count [1] was 424, the inhibition [1] was 3.3% (inactive) and the inhibition of aggregation [2] was -5.5% (inactive). The nuclei count [2] was 107%, the inhibition [3] was 12.1% (inactive) and the nuclei count [3] was 104%. The fluorescence slope [4] was -0.429 (inactive), the NADPH fluorescence slope [5] was -6.3e-05 (inactive) and the slope [6] was 0.00544 (inactive). The inhibition [7] was -2.15% (inactive) and the inhibition [8] was -5.2% (inactive).

In the case of CCC(=O)N1CCc2cc(S(=O)(=O)CCC(=O)Nc3ccc(F)c(F)c3)ccc21, the cell count [1] is reported as 571, the inhibition [1] is reported as 5.2% (inactive) and the inhibition of aggregation [2] is reported as 6.1% (inactive). The nuclei count [2] was 96%, the inhibition [3] was -68.8% (inactive) and the nuclei count [3] was 111%. For the same molecule, the fluorescence slope [4] was -0.423 (inactive), the NADPH fluorescence slope [5] was -1.2e-05 (inactive) and the slope [6] was 0.00293 (inactive). The inhibition [7] was -11.6% (inactive) and the inhibition [8] was -3.44% (inactive).

For Cc1cc(OCC(=O)N2CCCC2)cc(C)c1Cl, the cell count [1] was 633, the inhibition [1] was 6.6% (inactive) and the inhibition of aggregation [2] was 3.4% (inactive). The nuclei count [2] was 95%, the inhibition [3] was -128% (inactive) and the nuclei count [3] was 99.5%. For the same molecule, the fluorescence slope [4] was -0.601 (inactive), the NADPH fluorescence slope [5] was -7.6e-05 (inactive) and the slope [6] was 0.00573 (inactive). For the same molecule, the inhibition [7] was 4.42% (inactive) and the inhibition [8] was -0.933% (inactive).

For Cn1c2ccc(F)cc2c2ncn(CCN3CCOCC3)c(=O)c21, the cell count [1] was 719, the inhibition [1] was -8.9% (inactive) and the inhibition of aggregation [2] was -7.4% (inactive). The nuclei count [2] was 81.6%, the inhibition [3] was -39.1% (inactive) and the nuclei count [3] was 109%. For the same molecule, the fluorescence slope [4] was -0.424 (inactive), the NADPH fluorescence slope [5] was -1.5e-05 (inactive) and the slope [6] was 0.00608 (inactive). For the same molecule, the inhibition [7] was -47.2% (inactive) and the inhibition [8] was 99.1% (active).

For Cc1ccccc1C1CC(c2ccccc2)Nc2ncnn21 (centres undefined), the cell count [1] was 561, the inhibition [1] was 0% (inactive) and the inhibition of aggregation [2] was -26.3% (inactive). The nuclei count [2] was 92.1%, the inhibition [3] was -47% (inactive) and the nuclei count [3] was 108%. For the same molecule, the fluorescence slope [4] was -0.528 (inactive), the NADPH fluorescence slope [5] was -1.4e-06 (inactive) and the slope [6] was 0.00646 (inactive). For the same molecule, the inhibition [7] was 3.07% (inactive) and the inhibition [8] was 15.7% (inactive).

In the case of CCOC(=O)C1CCN(Cc2c(O)ccc3ccccc23)CC1, the cell count [1] is reported as 596, the inhibition [1] is reported as -3% (inactive) and the inhibition of aggregation [2] is reported as 3.7% (inactive). The nuclei count [2] was 109%, the inhibition [3] was -41.8% (inactive) and the nuclei count [3] was 124%. The fluorescence slope [4] was -0.5 (inactive), the NADPH fluorescence slope [5] was -7.8e-05 (inactive) and the slope [6] was 0.00484 (inactive). The inhibition [7] was 25.4% (inactive) and the inhibition [8] was 33.8% (inactive).

In the case of CC(=O)c1ccc(NC2OC(C)C(O)C(O)C2O)cc1 (centres undefined), the cell count [1] is reported as 329, the inhibition [1] is reported as 4.3% (inactive) and the inhibition of aggregation [2] is reported as -0.6% (inactive). For the same molecule, the nuclei count [2] was 93.8%, the inhibition [3] was -90% (inactive) and the nuclei count [3] was 103%. For the same molecule, the fluorescence slope [4] was -0.382 (inactive), the NADPH fluorescence slope [5] was -8.6e-06 (inactive) and the slope [6] was 0.00391 (inactive). The inhibition [7] was -11.5% (inactive) and the inhibition [8] was -11.5% (inactive).

For Cc1cccc(C(OC(=O)c2ccco2)C(=O)NCc2ccccc2)n1 (centres undefined), the cell count [1] was 724, the inhibition [1] was -15.3% (inactive) and the inhibition of aggregation [2] was -7.2% (inactive). The nuclei count [2] was 104%, the inhibition [3] was -79.6% (inactive) and the nuclei count [3] was 106%. For the same molecule, the fluorescence slope [4] was -0.478 (inactive), the NADPH fluorescence slope [5] was -1.3e-05 (inactive) and the slope [6] was 0.00475 (inactive). For the same molecule, the inhibition [7] was -5.03% (inactive) and the inhibition [8] was 21.1% (inactive).

For O=C(Nc1ccc(F)cc1)N(CCCN1CCOCC1)Cc1cc2cc3c(cc2[nH]c1=O)OCO3, the cell count [1] was 633, the inhibition [1] was -3% (inactive) and the inhibition of aggregation [2] was -34.9% (inactive). The nuclei count [2] was 105%, the inhibition [3] was -27.7% (inactive) and the nuclei count [3] was 114%. For the same molecule, the fluorescence slope [4] was -0.362 (inactive), the NADPH fluorescence slope [5] was -4.4e-05 (inactive) and the slope [6] was 0.00497 (inactive). The inhibition [7] was 15.6% (inactive) and the inhibition [8] was 28.6% (inactive).

With O=C(NCC1CCCO1)C1CCN(S(=O)(=O)c2cccc3cccnc23)CC1 (centres undefined) the cell count [1] was 651, the inhibition [1] was -5% (inactive) and the inhibition of aggregation [2] was 6.8% (inactive). For the same molecule, the nuclei count [2] was 104%, the inhibition [3] was -63.2% (inactive) and the nuclei count [3] was 114%. The fluorescence slope [4] was -0.516 (inactive), the NADPH fluorescence slope [5] was 1.4e-05 (inactive) and the slope [6] was 0.00614 (inactive). For the same molecule, the inhibition [7] was 10.7% (inactive) and the inhibition [8] was 25.3% (inactive).

For O=C(Nc1ccccc1N1CCOCC1)c1ccc2ccccc2n1, the cell count [1] was 589, the inhibition [1] was -21.6% (inactive) and the inhibition of aggregation [2] was -18.1% (inactive). For the same molecule, the nuclei count [2] was 92.8%, the inhibition [3] was 17.1% (inactive) and the nuclei count [3] was 94.6%. For the same molecule, the fluorescence slope [4] was -0.39 (inactive), the NADPH fluorescence slope [5] was -4.7e-05 (inactive) and the slope [6] was 0.00386 (inactive). For the same molecule, the inhibition [7] was -13.5% (inactive) and the inhibition [8] was -46% (inactive).
